The campaign covered roughly 310,000 compounds. About 14,000 (4.5%) showed an effect of 50% or more. Effects have a minus sign here. The list comes from a sample in which strong results are over-represented; it also holds similar structures and randomly drawn compounds.
Target: human ether-à-go-go-related gene (hERG) potassium channel (human, UniProt Q12809)
Assay: primary screen, population patch clamp on CHO cells stably expressing hERG; higher = less effect of the substance
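Note: peak tail current of the secondary pulse compared with the same well before compound.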

Chain of human ether-à-go-go-related gene (hERG) potassium channel (Q12809 whole entry, looked up): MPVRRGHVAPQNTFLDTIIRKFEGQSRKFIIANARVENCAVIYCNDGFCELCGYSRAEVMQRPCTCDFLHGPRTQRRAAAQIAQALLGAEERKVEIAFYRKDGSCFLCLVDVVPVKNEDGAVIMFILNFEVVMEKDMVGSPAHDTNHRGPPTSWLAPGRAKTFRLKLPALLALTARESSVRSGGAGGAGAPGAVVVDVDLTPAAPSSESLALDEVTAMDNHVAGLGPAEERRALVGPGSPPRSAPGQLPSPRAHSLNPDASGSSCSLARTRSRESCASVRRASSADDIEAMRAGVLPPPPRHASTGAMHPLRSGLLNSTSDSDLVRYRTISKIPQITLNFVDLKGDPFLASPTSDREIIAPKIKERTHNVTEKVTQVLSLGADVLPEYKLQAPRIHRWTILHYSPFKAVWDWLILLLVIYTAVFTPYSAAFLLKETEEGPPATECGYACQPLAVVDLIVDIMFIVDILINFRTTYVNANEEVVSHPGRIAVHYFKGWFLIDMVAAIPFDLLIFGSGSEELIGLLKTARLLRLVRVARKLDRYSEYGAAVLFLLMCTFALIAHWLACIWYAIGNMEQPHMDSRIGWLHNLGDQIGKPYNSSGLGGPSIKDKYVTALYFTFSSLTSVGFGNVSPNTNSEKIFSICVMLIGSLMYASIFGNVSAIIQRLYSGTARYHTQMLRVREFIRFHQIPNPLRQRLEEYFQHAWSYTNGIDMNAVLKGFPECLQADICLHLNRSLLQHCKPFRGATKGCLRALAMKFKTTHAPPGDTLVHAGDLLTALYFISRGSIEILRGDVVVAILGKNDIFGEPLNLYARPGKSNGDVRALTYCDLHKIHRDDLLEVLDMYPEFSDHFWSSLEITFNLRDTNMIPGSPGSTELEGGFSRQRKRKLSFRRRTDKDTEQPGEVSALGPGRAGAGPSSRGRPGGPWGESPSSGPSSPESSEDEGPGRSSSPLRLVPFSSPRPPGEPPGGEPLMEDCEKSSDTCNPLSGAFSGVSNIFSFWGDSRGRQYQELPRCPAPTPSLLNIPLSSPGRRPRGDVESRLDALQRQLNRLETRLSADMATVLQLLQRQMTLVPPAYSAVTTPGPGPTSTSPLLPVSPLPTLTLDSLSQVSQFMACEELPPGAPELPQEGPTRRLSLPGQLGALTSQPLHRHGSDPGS

| SMILES | hERG current change (%, negative = inhibition) at 10uM |
| --- | --- |
| CCCCCn1c(CCNC(=O)c2cccs2)nc2ccccc21 | -52.5% |
| CC(=O)N=c1c(C#N)cc2c(=O)n3ccccc3nc2n1CCCOC(C)C | -13.6% |
| CCC(=O)Nc1ccc2c(c1)nc(CCN1CCN(c3ccccn3)CC1)n2C | -18.3% |
| COc1cc(C)ccc1OCCCCOc1ccccc1C(C)=O | 3.3% |
| COc1ccc(-n2nc(C(=O)NCC(=O)NC(C)C)c3ccccc3c2=O)cc1 | 13.7% |
| COc1ccc2[nH]c3c(NCCCN4CCCC4=O)ncnc3c2c1 | -14.6% |
| CC(C)C(c1nnnn1Cc1ccc(F)cc1)N1CCN(Cc2ccc3c(c2)OCO3)CC1 (stereo not shown) | -43.3% |
| CCN1CCN(CC(=O)Nc2ccc(OC(F)(F)F)cc2)CC1.Cl | -69.1% |
| Cc1csc(NC(=O)c2cccs2)n1 | -1.76% |
| CCn1c(=O)c2sccc2n2c(CCCC(=O)NC3CCN(Cc4ccccc4)CC3)nnc12 | -6.43% |
| COc1ccc(-c2nc(SCC(=O)N3CCOCC3)n[nH]2)cc1 | -4.25% |
| CCN1CCN(c2cc(C)c3cc(NC(=S)NCCCOC)ccc3n2)CC1 | 5.8% |
| CCOc1ccccc1NC(=O)CN1CCC(C(=O)c2ccc(OC)cc2)CC1 | -65.9% |
| CCOC(=O)C1=C(C)NC(=O)NC1c1cc2c(cc1Br)OCO2 (stereo not shown) | 6.32% |
| CCCCOC(=O)C(C#N)c1nc2ccccc2nc1N1CCN(Cc2ccc3c(c2)OCO3)CC1 (stereo not shown) | -7.01% |
| CCc1cc(C(=O)NNC(=O)CCN2CCN(c3ccccc3)CC2)sc1C | 11.8% |
| Nc1ccc(-c2nnc(-c3ccc(-c4ccccc4)cc3)o2)cc1 | 4.31% |
| O=C(CCC(=O)N1CCOc2ccccc21)NCCCN1CCN(Cc2ccccc2)CC1 | -79.8% |
| CCCCc1cc(C(=O)Cc2ccccn2)c(O)cc1O | 16.9% |
| O=C(COc1ccccc1)Nc1nc2cc3c(cc2s1)OCCO3 | 7.49% |

| SMILES | hERG current change (%, negative = inhibition) at 10uM |
| --- | --- |
| COc1ccc(NC(C)=O)cc1S(=O)(=O)N1CCN(Cc2cccs2)CC1 | -3.53% |
| COc1ccc2c(c1)CC/C(=C/c1ccco1)C2=O | 10.7% |
| C=C(C)C(=O)N1CC2(CC(c3cccc(NC(=O)COc4ccc(Cl)cc4)c3)=NO2)C[C@@H]1C(N)=O (stereo partly shown) | -15.3% |
| CC(C)(C)OC(=O)N1CCC[C@H]1c1nnc(SCc2c(Cl)cccc2Cl)o1 | -57.5% |
| CC(C)C1CCN(C(=O)C2CCC(=O)N(CCc3ccc(Cl)cc3)C2)CC1 (stereo not shown) | -52.6% |
| CN(C)S(=O)(=O)NCC1CCCN(Cc2cc3ccccc3s2)C1 (stereo not shown) | -6.37% |
| Cc1nc2ncnn2c(C)c1CCC(=O)N1CCc2ccccc21 | -80.6% |
| c1nc(N2CCCC2)c2[nH]cnc2n1 | -3.15% |
| COc1ccc(NC(=O)CN(c2ccc([N+](=O)[O-])cc2)S(=O)(=O)c2ccccc2)cc1 | -10.3% |
| O=C(CN1CCCCCCC1)N/N=C/c1ccccc1F | -35.6% |
| COc1ccc(-n2cc(CNCCc3ncc(C)[nH]3)c(-c3ccccc3Cl)n2)cc1 | -63.6% |
| COc1ccc(C(=O)c2coc3ccc(O)c(CN4CCOCC4)c23)cc1 | -51.2% |
| O=C(NC1CCCCC1)C(c1ccc2ncccc2c1)N(Cc1ccccc1)C(=O)c1cccs1 (stereo not shown) | -60.4% |
| CCOC(=O)C1=C(COc2ccc(F)cc2Cl)NC(=O)NC1c1cc(C)ccc1C (stereo not shown) | 10.6% |
| CCN(CC)S(=O)(=O)c1ccc(NS(=O)(=O)c2ccc(C)c(C)c2)cc1 | -21.6% |
| COc1ccc(NC(=O)CN2CCN(c3c(C)cc(C)cc3C)CC2)cc1 | 3.97% |
| CC(C(=O)OCC(=O)Nc1ccc(S(=O)(=O)N2CCCCC2)cc1)N1C(=O)c2ccccc2C1=O (stereo not shown) | -16.4% |
| CCC(=O)N1CCN(c2ccnc3cc(Cl)ccc23)CC1 | -63.6% |
| CN1/C(=C/C=N/n2cnnc2)C(C)(C)c2ccccc21 | -1.92% |
| Cc1cc(C(=O)NC(C)CCc2ccccc2)ccc1[N+](=O)[O-] (stereo not shown) | -29.5% |

From article PMC4336329 (PLoS ONE, 2015)
